Assay outcomes (PubChem)
Sampled rows, rich in hits. Any-hit rate of the full collection: about 8.1%.
MITF inhib = inhibitors of MITF, primary screen, MITF inhibitor project, cell-based, luminescence; AID 2240, 2010; inhibition, % (test concentration not listed); 37,000 compounds, 0.28% hits; TRPM1 promoter luciferase, 24 h; in the data active = inhibition above about 85%; inconclusive = no clear call, values can overlap the other calls; inactive = below about 68%;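 also: human melanocyte line stably carrying TRPM1 promoter luciferase reporter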
Shh pathway inh = Hedgehog pathway signaling inhibitors, primary screen, luminescence, Shh-LIGHT2 cells, Gli-luciferase. Shh-LIGHT2 Gli-luciferase reporter, 30 h. inhibition, % (test concentration not listed). 22,000 compounds, 2.1% hits. AID 2313, 2010;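 active = mean inhibition across valid replicates above about 65%, limit read from the data; inconclusive = mean under the limit, yet half or more replicates past it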;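 also: pathway switched on by Shh-conditioned medium diluted 1 in 25 in low serum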
NOMO-1 viab = NOMO-1 AML cell viability reduction, primary screen, STK33 inhibitor project, CellTiter-Glo luminescence | NOMO-1 AML viability, 72 h | inhibition, % (test concentration not listed) | 37,000 compounds, 7.5% hits; in the data active = inhibition above about 80%; inconclusive = no clear call, values can overlap the other calls
A number is an active result.

Screening C[C@H](CO)N1C[C@H](C)[C@@H](CN(C)Cc2ccccc2)Oc2ccc(NC(=O)Nc3ccc(C(F)(F)F)cc3)cc2C1=O returned MITF inhib inactive, Shh pathway inh inactive and NOMO-1 viab 121.6.
Screening CCN1/C(=C\C(=S)Nc2ccccc2)Sc2ccccc21 returned MITF inhib inactive, Shh pathway inh inactive and NOMO-1 viab inactive.
For COC(=O)C(Cc1c[nH]c2ccccc12)NS(=O)(=O)c1ccc(CNC(=O)c2ccccc2)s1 (stereo not given) the results were MITF inhib inactive, Shh pathway inh inactive and NOMO-1 viab 115.2.
Screening Cc1nnc(SCC(=O)Nc2cccc(F)c2)s1 returned MITF inhib inactive and NOMO-1 viab inactive.
For CC(=O)c1cccc(NC(=O)C(C)NS(=O)(=O)c2ccc(Br)cc2)c1 (stereo not given) the results were MITF inhib inactive and NOMO-1 viab inactive.
`c1coc(CNc2ncnc3c2sc2nc(N4CCOCC4)c4c(c23)CCC4)c1` gave MITF inhib inactive and NOMO-1 viab inactive.
Screening C[C@@H]1CN([C@H](C)CO)C(=O)c2cc(NC(=O)Nc3ccccc3)ccc2O[C@H]1CN(C)Cc1ccc(C(F)(F)F)cc1 returned MITF inhib inactive, Shh pathway inh inactive and NOMO-1 viab 99.4.
`COc1ccccc1NC(=O)C(Cc1ccccc1)N1C(=O)C2C3c4ccccc4C(c4ccccc43)C2C1=O` (stereo not given) gave MITF inhib inactive and NOMO-1 viab 92.
Screening COC(=O)c1ccccc1NC(=O)c1cccc(NC(=O)COc2cc(C)c(Cl)c(C)c2)c1C returned MITF inhib inactive and NOMO-1 viab 101.6.
`Cc1cc(C(=O)Nc2cccc3c2O[C@H](CN(C)Cc2ccc(C(=O)Nc4ccccc4N)cc2)[C@H](C)CN([C@H](C)CO)C3=O)n(C)n1` gave MITF inhib inactive and NOMO-1 viab 126.7.
For C[C@@H]1CN([C@@H](C)CO)C(=O)c2cccc(NC(=O)Nc3ccccc3)c2O[C@@H]1CN(C)Cc1ccccc1 the results were MITF inhib inactive, Shh pathway inh inactive and NOMO-1 viab inactive.
C[C@@H]1CN([C@@H](C)CO)C(=O)c2cc(NC(=O)Nc3ccccc3)ccc2O[C@@H]1CN(C)Cc1ccc(C(=O)Nc2ccccc2N)cc1 was read as MITF inhib inactive and NOMO-1 viab 110.9.
Screening Cc1noc(C)c1S(=O)(=O)Nc1ccc2c(c1)CC(=O)N([C@@H](C)CO)C[C@H](C)[C@@H](CN(C)C(=O)Nc1ccc(C(F)(F)F)cc1)O2 returned MITF inhib inactive, Shh pathway inh inconclusive and NOMO-1 viab inactive.
Screening COc1ccc(NC(=O)CSc2nnc(-c3ccc(NC(=O)c4ccc(C)cc4)cc3)n2C)cc1Cl returned MITF inhib inactive and NOMO-1 viab inactive.
C[C@H](CO)N1C[C@H](C)[C@@H](CN(C)Cc2ccc3c(c2)OCO3)Oc2ccc(NC(=O)C3CCCCC3)cc2C1=O was read as MITF inhib inactive and NOMO-1 viab inactive.
`COc1cc([N+](=O)[O-])cc(CN2CCN(CCO)CC2)c1O` gave MITF inhib inactive and NOMO-1 viab inactive.
Cc1onc(-c2ccccc2Cl)c1C1=NCCO1 was read as MITF inhib inactive, Shh pathway inh inactive and NOMO-1 viab inactive.
For C[C@@H]1CN([C@H](C)CO)C(=O)c2cccc(NC(=O)NC3CCCCC3)c2O[C@@H]1CN(C)C(=O)Nc1ccc(C(F)(F)F)cc1 the results were MITF inhib inactive, Shh pathway inh inactive and NOMO-1 viab inactive.
`CCC(=O)Nc1cccc(NC(=O)COc2c(C)cc(C)cc2Br)c1` gave MITF inhib inactive and NOMO-1 viab inactive.
Screening Cc1cc2ncn(CC(O)COc3ccc(N)cc3)c2cc1C (stereo not given) returned MITF inhib inactive and NOMO-1 viab inactive.
Screening Cc1cccc(OCC(=O)Nc2cccc(C(=O)O)c2C)c1 returned MITF inhib inactive and NOMO-1 viab inactive.
Screening Cc1ccc(S(=O)(=O)Nc2ccc3c(c2)CC(=O)N([C@@H](C)CO)C[C@@H](C)[C@@H](CN(C)Cc2ccc(C(F)(F)F)cc2)O3)cc1 returned MITF inhib inactive, Shh pathway inh inactive and NOMO-1 viab 83.8.
CC(C)NC(=O)Nc1ccc2c(c1)CC(=O)N([C@@H](C)CO)C[C@H](C)[C@@H](CN(C)Cc1ccc(Cl)c(Cl)c1)O2 was read as MITF inhib inactive, Shh pathway inh inactive and NOMO-1 viab inactive.
COc1ccc(NC(=O)N(C)C[C@H]2Oc3ccc(NC(=O)Nc4ccc(C(F)(F)F)cc4)cc3CC(=O)N([C@@H](C)CO)C[C@H]2C)cc1 was read as MITF inhib inactive and NOMO-1 viab 124.4.
`Cc1cc(-c2ccccc2)nc(SCC(=O)O)n1` gave MITF inhib inactive and NOMO-1 viab inactive.
`COc1ccc(S(=O)(=O)N(C)CC(=O)Nc2cc(C(F)(F)F)ccc2Cl)cc1` gave MITF inhib inactive and NOMO-1 viab inactive.
C[C@H](CO)N1C[C@H](C)[C@@H](CN(C)C(=O)Nc2cccc3ccccc23)Oc2c(NC(=O)Nc3ccc(F)cc3)cccc2C1=O was read as MITF inhib inactive, Shh pathway inh 80 and NOMO-1 viab inactive.
`C[C@@H]1CN([C@H](C)CO)C(=O)c2cccc(NC(=O)Nc3ccc4c(c3)OCO4)c2O[C@@H]1CN(C)Cc1ccc(Oc2ccccc2)cc1` gave MITF inhib inactive, Shh pathway inh inactive and NOMO-1 viab inactive.
C[C@@H]1CN([C@H](C)CO)C(=O)c2cc(NC(=O)Nc3ccc(C(F)(F)F)cc3)ccc2O[C@@H]1CN(C)C(=O)Nc1ccc(F)cc1 was read as MITF inhib inactive, Shh pathway inh inactive and NOMO-1 viab 84.
COc1ccc(-c2nc(SCC(=O)Nc3cccc(F)c3)n[nH]2)cc1 was read as MITF inhib inactive and NOMO-1 viab inactive.
C[C@H](CO)N1C[C@H](C)[C@H](CN(C)Cc2ccccc2)Oc2ccc(NC(=O)Nc3cccc4ccccc34)cc2CC1=O was read as MITF inhib inactive, Shh pathway inh inactive and NOMO-1 viab inactive.
C[C@H](CO)N1C[C@H](C)[C@H](CN(C)S(C)(=O)=O)Oc2ccc(NC(=O)Nc3ccc(C(F)(F)F)cc3)cc2CC1=O was read as MITF inhib inactive and NOMO-1 viab 98.
Screening C/C(=C\CC(C)(C)CCC(=O)c1ccoc1)C(=O)O returned MITF inhib inactive, Shh pathway inh inactive and NOMO-1 viab inactive.
